Assay outcomes deposited in PubChem BioAssay by several laboratories.
Shown are actives, neighbours in structure and some others; about 2.5% of the full set was active somewhere.
sEH inh – soluble epoxide hydrolase inhibitors, primary screen, biochemical, human sEH. inhibition, % at 2 µM. Bifunctional epoxide hydrolase 2 (Homo sapiens), P34913. recombinant human sEH enzymatic activity assay. AID 707, 2007. hit rate 0.34% among 91,000; in the data active means inhibition above about 80%
Target sequence (P34913 whole entry, looked up): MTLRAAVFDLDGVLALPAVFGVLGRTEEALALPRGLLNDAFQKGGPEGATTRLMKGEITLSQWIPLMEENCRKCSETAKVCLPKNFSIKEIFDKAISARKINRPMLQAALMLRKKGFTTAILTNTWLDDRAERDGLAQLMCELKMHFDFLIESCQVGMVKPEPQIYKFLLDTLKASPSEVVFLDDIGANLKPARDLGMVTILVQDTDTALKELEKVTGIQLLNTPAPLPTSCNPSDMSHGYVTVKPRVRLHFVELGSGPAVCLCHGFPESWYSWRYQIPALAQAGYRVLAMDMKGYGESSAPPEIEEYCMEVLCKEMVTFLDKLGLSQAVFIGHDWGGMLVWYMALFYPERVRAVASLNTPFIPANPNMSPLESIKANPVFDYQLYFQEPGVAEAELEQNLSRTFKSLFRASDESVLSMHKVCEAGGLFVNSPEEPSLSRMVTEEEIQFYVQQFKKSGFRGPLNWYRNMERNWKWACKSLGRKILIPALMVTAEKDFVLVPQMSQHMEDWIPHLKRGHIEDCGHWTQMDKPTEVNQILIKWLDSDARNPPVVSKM
sdo1 growth – growth rescue of sdo1-depleted yeast, primary screen, S. cerevisiae, bone marrow failure model; S. cerevisiae sdo1-depleted JHY4D growth rescue, OD600 30 h; hits give high values; pdr5 snq2 efflux-pump mutant strain; z-score at 10 µM; hit rate 0.21% among 140,000;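 active means z-score above 3 at both the 24 hr and the 30 hr optical density reads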;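 further: z-score against mean and SD of all compound wells on the same plate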
MRP1 act – H69AR viability gain despite doxorubicin, primary screen, MRP-1 activator project, H69AR cells, CellTiter-Glo; AID 799, 2007; viability rescue; viability increase, % at 10 µM; hit rate 0.61% among 140,000;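 active means viability gain under doxorubicin at or above a set limit, the compound median plus 3 SD, cut at about 4.7% in these data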;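 further: MRP-1 overexpressing cells given doxorubicin 25 µM after compound pretreatment; 18-22 h compound pretreatment then 72 h with doxorubicin before readout; 0% = doxorubicin-only wells and 100% = vehicle-treated cells without doxorubicin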
sEH activator – soluble epoxide hydrolase activators, primary screen, biochemical, human sEH. purified human sEH enzymatic activity, activator screen. activation, % at 2 µM. hit rate 0.04% among 91,000; in the data active means activation above about 37%
Measles CPE – compounds protecting cells from measles virus cytopathic effect, primary screen, measles RdRp inhibitor project, single point, MLSMR library, absorbance. Measles virus-infected cells, CPE protection. protection (pct of control), % at 4 µM. hit rate 1.5% among 140,000. AID 841, 2007; in the data active means protection mostly above about 24%, no sharp cut-off; inactive means mostly below about 26%
MRP reversal – reversal of MRP1-mediated doxorubicin resistance, primary screen, H69AR cells, doxorubicin co-treatment; H69AR cells + 2 uM doxorubicin, CellTiter-Glo, 72 h; differential viability (reversal), % at 10 µM; hit rate 0.04% among 85,000; AID 602, 2007;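 active means viability drop by adding the cancer drug above about 55%, with treated viability meeting a 40% cutoff, limit read from the data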;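 further: viability without doxorubicin minus viability with 2 µM doxorubicin for each compound; larger differential means the compound sensitizes cells more to doxorubicin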
* hit, by the source's call; x = no result given.

SMILES	sEH inh	sdo1 growth	MRP1 act	sEH activator	Measles CPE	MRP reversal
N#C/C(C(=O)N1CCOCC1)=C1/SC(Cc2ccccc2)C(=O)N1c1ccccc1 (stereo not given)	x	0.35	3.2	x	1.8	5.4
CCc1nnc(N2C(=O)c3cccc4cccc(c34)C2=O)s1	-14.0	1.58	-2.9	13.2	7.8	-17.8
CCCN1Cc2cccc(C(=O)N3CCN(c4ccc(F)cc4)CC3)c2C1=O	-3.4	0.78	-1.4	3.6	7.7	-6.7
O=C(Nc1ccc(N2C(=O)C3C4C=CC(C4)C3C2=O)cc1)Nc1cccnc1 (stereo not given)	12.9	0.29	-0.9	-13.3	3.8	-19.5
N#CCSCC(=O)Nc1ccc(Br)cc1	-6.6	0.83	-1.5	3.8	73.2*	9.1
CN1c2ccccc2C(O)=C(C(=S)Nc2ccccc2)S1(=O)=O	x	1.34	-1.9	x	5.7	x
O=C(Nc1ncccn1)C1CCCN1S(=O)(=O)c1ccc(Cl)c(Cl)c1 (stereo not given)	-6.3	0.81	-0.8	0.7	44.9*	x
OC(Cn1cncn1)(c1ccccc1)c1ccccc1	-5.7	-1.91	-3.6	7.8	30.2	-12.0
COc1ccccc1NC(=S)N(Cc1ccco1)Cc1cc2cc(C)ccc2[nH]c1=O	x	0.14	-3.9	x	15.7	x
CC(C)c1ccc(CNc2cc(N3CCCC3)ccc2[N+](=O)[O-])cc1	16.6	-0.65	5.4*	-18.3	13.3	x
O=C(O)c1ccnc(Cl)c1	x	1.01	-2.6	x	25.0*	x
CCN1C(=O)C(CC(=O)NC2CCCCC2)N(CC)C1=O (stereo not given)	10.9	-0.04	0.0	-12.1	50.4*	14.0
CCCn1nnc(NC(=O)c2cccc(OCc3ccccc3)c2)n1	17.8	-1.62	-2.5	-15.9	5.4	-1.2
Clc1ccc(Cn2c(-c3cccnc3Cl)nc3ccccc32)cc1	-4.2	-1.74	-3.9	6.6	32.6*	x
Cc1csc(SCCn2c(N3CCN(c4ccccc4)CC3)nc3c2c(=O)[nH]c(=O)n3C)n1	-10.6	0.07	-3.7	10.6	7.1	-10.3
O=C(CN(CCc1ccccc1)C(=O)CNS(=O)(=O)c1ccc(F)cc1)NCC1CCCO1 (stereo not given)	-9.6	-0.23	-2.7	10.5	33.4*	1.0
C=C1N(c2ccccc2)C(=O)OC1(C)C	x	2.24	0.6	x	21.7	x
CN(C)S(=O)(=O)c1cccc(NC(=O)COC(=O)c2ccc(Br)o2)c1	5.0	-0.81	-3.1	-1.6	20.6	0.5
CC1(C)CC(=O)C2=C(C1)Nc1ccccc1NC2c1ccc2c(c1)OCO2 (stereo not given)	-6.8	-0.22	-0.9	4.3	41.4*	6.1
CC1CCCN(CCCCOc2cccc(Br)c2)C1 (stereo not given)	x	-0.76	-3.6	x	3.8	x
COc1ccc(/C=N/OCC(=O)N2CC3(C)CC2CC(C)(C)C3)cc1OC (stereo not given)	7.9	-0.7	x	-6.2	43.5*	x
Cc1nc2ccc(NS(=O)(=O)c3ccc4c(c3)OCCO4)cc2s1	-6.5	-0.59	-2.1	5.7	3.8	x
O=C(Nc1ccc(N2CCCCC2)c(Cl)c1)c1ncn[nH]1	x	0.29	8.8*	x	4.1	x
COc1cccc(/C=N/N2CCN(C)CC2)c1	x	0.66	-2.2	x	2.1	x
O=S(=O)(c1ccc(Oc2ccc(-c3nnco3)cc2)nc1)N1CCC(Cc2ccccc2)CC1	0.9	-0.19	-0.7	-1.5	43.3*	-11.9
SMILES	sEH inh	sdo1 growth	MRP1 act	sEH activator	Measles CPE	MRP reversal
N#C/C(=N\Nc1ccccc1)C(=N)N1CCOCC1	x	0.57	6.8*	x	74.0*	x
Cc1nnc(NC(=O)c2c(F)cccc2F)s1	-5.8	0.46	9.3*	4.2	10.0	-0.8
O=C(Nc1ccc(N2CCCC2)c(Cl)c1)c1ccco1	x	0.5	4.9*	x	7.6	8.9
COC(=O)c1ccc(Cn2nnc3ccccc3c2=O)o1	-7.8	0.41	-3.4	8.4	19.7	x
COc1cc2c(cc1NC(=S)NC(=O)/C=C/c1ccc(OC)c(OC)c1)oc1ccccc12	x	0.52	-2.9	x	53.4*	x
Cc1ccc(NC(=O)CN(C)S(=O)(=O)c2cccc3cccnc23)cc1	2.2	-0.46	-0.7	-1.6	49.3*	0.4
C/C(Cl)=C\Cn1c(Nc2ccccc2)nc2c1c(=O)n(C)c(=O)n2C	-7.5	-0.49	-0.5	6.1	24.7*	6.0
Cc1ccc(NC(=S)N(C)Cc2cn(C)c3ccccc23)cc1	x	-1.29	-2.3	x	6.9	x
O=c1c2ccccc2nc(SCc2cc(F)ccc2F)n1C1CCCC1	10.1	-1.05	-1.0	-8.6	30.7*	x
COc1ccc(/C=N/NC(=O)CN2CCSCC2)cc1C	x	0.68	-1.2	x	15.3	x
CCOc1cc(C2NC(=O)NC(C)=C2C(=O)OCc2ccccc2)ccc1O (stereo not given)	-1.4	0.32	-0.1	0.8	46.6*	17.8
CC(C)CC(=O)Nc1ccc(C(=O)Cn2nc(C(=O)O)c3ccccc3c2=O)cc1	13.1	-0.31	-0.2	-11.7	31.1*	x
Cc1ccc(N/N=C(\C#N)C(=N)N2CCOCC2)cc1	x	-0.34	6.5*	x	4.5	x
COc1ccc(-c2nnc(Nc3ccc(CC(N)=O)cc3)c3ccccc23)cc1	x	0.18	-1.5	x	64.3*	x
O=C(c1ccc2c(=O)n(Cc3ccc4c(c3)OCO4)c(=S)[nH]c2c1)N1CCCCC1	82.3*	-0.94	-3.2	-82.2	25.5	-2.6
O=C(CCCNC(=O)/C(=C/c1ccccc1F)NC(=O)c1ccccc1)OCc1ccccc1	x	-0.14	0.1	x	9.3	x
CCCCNC(=O)c1ccc2c(=O)n(CCCOCC)c(=S)[nH]c2c1	77.0	-0.18	-0.6	-76.4	17.8	9.3
O=[N+]([O-])c1cccc(/C=N/N2CCN(c3ccccn3)CC2)c1	x	0.02	2.6	x	12.3	x
O=C(O)CC1(CC(=O)Nc2ccc3ccccc3c2)CCCCC1	5.9	1.58	0.8	-6.7	3.5	2.8
O=c1c2c3c(sc2n2c(=S)[nH]nc2n1Cc1ccccc1)CN(Cc1ccccc1)CC3	-0.9	x	x	4.8	x	-12.0
CCCOc1ccc(N2C(=O)C3ON(c4ccccc4)C(CCC)C3C2=O)cc1 (stereo not given)	9.6	-0.12	-1.6	-8.9	25.5*	15.9
Cc1cccc(C(=O)N[C@H](C(=O)OCC(=O)NC(=O)c2cccn2C)C(C)C)c1	x	-0.21	-2.9	x	27.0	x
CCOC(=O)C1=C(C)N=C2SC(CC)C(=O)N2C1c1cccc(F)c1 (stereo not given)	13.8	-1.32	6.3*	-12.2	5.1	4.0
O=C(NC1CCCC1)C(c1ccc(F)cc1)N(Cc1ccc(F)cc1)C(=O)CCl (stereo not given)	x	-1.32	-4.9	x	5.8	x
Cc1ccc2cc3cc(C(=O)NCc4ccc5c(c4)OCO5)oc3nc2c1	-0.1	1.14	-5.6	1.8	33.9*	-10.4
CC(=O)N1CCN=C1SCc1ccc(F)cc1	3.8	0.79	4.3	-5.3	20.2	3.5
CC(C)(Oc1ccc(Cl)cc1)C(=O)N/N=C/c1cn[nH]c1-c1ccccc1	-1.9	0.14	-1.1	3.2	29.3	x
CCCCOc1ccc(C(=O)N/C(=C/C=C/c2ccccc2)C(=O)NCCO)cc1	x	0.72	-0.4	x	6.6	x
